From PubChem BioAssay AID1159580 (chemical genetic matrix, 2015)
Several values for one entry are separate records, joined by “and”; a condition that tells them apart may be missing. Equal values may be shown once. The whole screen tested about 5,500 compounds, of which about 2,000 (36%) were called active. About 18% were inconclusive and are not listed. Cut-off read from the data, not from the text of the source: active = normalized growth mostly below about 0.91 (no sharp cut-off); inconclusive = no clear call, values can overlap the other calls; inactive = mostly above about 0.92. This is one part of the list.

Test: chemical genetic growth profiling, strain panel (AID 1159580);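 note: tested at 20 µM; growth read once vehicle control cultures reached saturation at 30 °C; 1 = growth at the plate median or of vehicle wells; lower values mean less growth of the strain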
Settings: S. cerevisiae deletion strains, growth OD

Measured: normalized growth

C#C[C@]1(O)CCC2C3CCC4=CC(=O)CC[C@@H]4C3CC[C@@]21CC (some centres undefined)
active: locus YDR137W, strain rgp1, active compounds read low 0.82
inactive: locus YAL021C, strain ccr4, active compounds read low 0.986 | locus YAL026C, strain drs2, active compounds read low 0.972 | locus YAL030W, strain snc1, active compounds read low 1 | locus YBL061C, strain skt5, active compounds read low 0.987 | locus YBR009C, strain hhf1, active compounds read low 0.985 | locus YBR021W, strain FUR4, active compounds read low 1 | locus YBR023C, strain chs3, active compounds read low 0.983 | locus YBR171W, strain sec66, active compounds read low 0.992 | locus YBR229C, strain ROT2, active compounds read low 0.984 | locus YBR231C, strain swc5, active compounds read low 1.01 | locus YBR279W, strain paf1, active compounds read low 0.998 | locus YCL011C, strain gbp2, active compounds read low 1 | locus YCL016C, strain dcc1, active compounds read low 0.988 | locus YCL029C, strain bik1, active compounds read low 0.981 | locus YCL061C, strain MRC1, active compounds read low 0.991 | locus YCL069W, strain vba3, active compounds read low 0.995 | locus YCR088W, strain abp1, active compounds read low 0.999 | locus YDL005C, strain med2, active compounds read low 0.987 | locus YDL035C, strain GPR1, active compounds read low 0.979 | locus YDL040C, strain nat1, active compounds read low 0.99 | locus YDL074C, strain BRE1, active compounds read low 1.04 | locus YDL101C, strain DUN1, active compounds read low 0.987 | locus YDL134C, strain PPH21, active compounds read low 0.974 | locus YDL185W, strain tfp1, active compounds read low 0.982 | locus YDL192W, strain arf1, active compounds read low 0.986 | locus YDR001C, strain nth1, active compounds read low 1 | locus YDR069C, strain doa4, active compounds read low 0.979 | locus YDR101C, strain arx1, active compounds read low 0.988 | locus YDR150W, strain NUM1, active compounds read low 1.01 | locus YDR159W, strain sac3, active compounds read low 0.978 | locus YDR162C, strain NBP2, active compounds read low 0.997 | locus YDR195W, strain ref2 1.05 | locus YDR297W, strain sur2, active compounds read low 0.993 | locus YDR318W, strain mcm21, active compounds read low 0.976 | locus YDR334W, strain swr1, active compounds read low 1.01 | locus YDR335W, strain msn5, active compounds read low 1 | locus YDR388W, active compounds read low 0.992 | locus YDR392W, strain spt3, active compounds read low 0.828 | locus YDR502C, strain sam2, active compounds read low 0.984 | locus YEL003W, strain gim4, active compounds read low 0.967 | locus YEL037C, strain rad23, active compounds read low 0.983 | locus YEL061C, strain CIN8 (second series), active compounds read low 1 | locus YEL061C, strain CIN8, active compounds read low 1.01 | locus YER015W, strain faa2, active compounds read low 1.01 | locus YER016W, strain bim1, active compounds read low 0.993 | locus YER110C, active compounds read low 0.999 | locus YER111C, strain swi4, active compounds read low 0.997 | locus YER155C, strain BEM2 (second series), active compounds read low 0.997 | locus YER155C, strain BEM2, active compounds read low 0.99 | locus YER167W, strain BCK2, active compounds read low 0.991 | locus YFR010W, strain ubp6, active compounds read low 0.991 | locus YGL078C, strain dbp3, active compounds read low 0.989 | locus YGL086W, strain mad1, active compounds read low 1 | locus YGL167C, strain pmr1, active compounds read low 0.995 | locus YGL173C, strain kem1, active compounds read low 0.979 | locus YGL227W, strain vid30, active compounds read low 1.01 | locus YGL240W, strain doc1, active compounds read low 0.991 | locus YGL248W, strain PDE1, active compounds read low 0.993 | locus YGL253W, strain hxk2, active compounds read low 0.995 | locus YGR135W, strain pre9, active compounds read low 0.975 | locus YGR229C, strain SMI1, active compounds read low 1.01 | locus YGR252W, strain gcn5, active compounds read low 1.06 | locus YHR013C, strain ard1, active compounds read low 1.01 | locus YHR027C, strain rpn1, active compounds read low 1.01 | locus YHR030C, strain SLT2, active compounds read low 0.995 and 0.955 | locus YHR079C, strain IRE1 (second series), active compounds read low 0.979 | locus YHR079C, strain IRE1, active compounds read low 0.955 | locus YHR094C, strain hxt1, active compounds read low 1 | locus YHR129C, strain ARP1, active compounds read low 0.996 | locus YHR142W, strain chs7, active compounds read low 0.997 | locus YHR200W, strain rpn10, active compounds read low 0.984 | locus YIL066C, strain RNR3, active compounds read low 0.995 | locus YIL073C, strain SPO22, active compounds read low 0.944 | locus YIL125W, strain kgd1, active compounds read low 0.998 | locus YIR030C, strain dcg1, active compounds read low 0.982 | locus YJL092W, strain hpr5, active compounds read low 0.998 | locus YJL095W, strain BCK1 (second series), active compounds read low 1.01 | locus YJL095W, strain BCK1, active compounds read low 0.988 and 0.951 | locus YJL115W, strain asf1, active compounds read low 1 | locus YJL129C, strain trk1, active compounds read low 0.986 | locus YJL134W, strain LCB3, active compounds read low 0.995 | locus YJL154C, strain vps35, active compounds read low 0.993 | locus YJL164C, strain tpk1, active compounds read low 0.988 | locus YJL166W, strain qcr8, active compounds read low 0.991 | locus YJL168C, strain set2, active compounds read low 0.99 | locus YJL187C, strain SWE1 (second series), active compounds read low 0.988 | locus YJL187C, strain SWE1, active compounds read low 0.997 | locus YJR043C, strain POL32, active compounds read low 1.01
